PubChem BioAssay
For some assays here: Measured potencies and affinities stand elsewhere. The source made the active and inactive calls. Unless noted, how the calls were made is not given here.

Tests used:
[1] = antimalarial activity against Dd2 strain (AID 2302;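 active means growth inhibition above 50% at the single 2 µM test dose, taken to imply half-maximal potency below 2 µM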;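 further: 0% = DMSO untreated growth and 100% = chloroquine plus artemisinin killed control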); conditions: P. falciparum Dd2 in RBCs, LDH growth readout, 72 h; at 2 µM; stronger effect = higher value
[2] = HepG2 cytotoxicity, primary screen, cytotoxicity control for P. falciparum antimalarial project, cell-based, ATP luminescence (AID 2303;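 active means inhibition above 50%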;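 further: 0% = DMSO wells and 100% = digitonin-killed cells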); conditions: HepG2 viability, 24-48 h, at 10 µM, stronger effect = higher value
[3] = target: L-lactate dehydrogenase (Plasmodium falciparum (isolate CDC / Honduras)) (UniProt Q27743); test: PfLDH activity inhibition – cell lysate, 3D7 strain, counter-screen for P. falciparum growth inhibition project (AID 2304);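 further: 0% = vehicle and 100% = reference inhibitor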; conditions: P. falciparum 3D7 crude extract, LDH APAD/NBT absorbance; at 2 µM; stronger effect = higher value
Chain of L-lactate dehydrogenase (Plasmodium falciparum (isolate CDC / Honduras)) (Q27743 whole entry, looked up): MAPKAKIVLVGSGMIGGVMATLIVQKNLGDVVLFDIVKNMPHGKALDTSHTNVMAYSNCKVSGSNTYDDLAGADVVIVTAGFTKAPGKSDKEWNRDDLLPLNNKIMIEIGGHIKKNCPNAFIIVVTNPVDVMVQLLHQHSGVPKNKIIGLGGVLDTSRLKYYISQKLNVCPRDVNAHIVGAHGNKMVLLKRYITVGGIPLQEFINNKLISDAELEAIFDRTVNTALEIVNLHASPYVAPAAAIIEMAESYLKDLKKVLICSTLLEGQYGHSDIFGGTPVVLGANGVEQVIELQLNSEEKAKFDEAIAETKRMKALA

[4] = inhibition of 3D7 malaria parasite growth – strain 3D7 (AID 2306);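 further: 0% = DMSO wells and 100% = chloroquine plus artemisinin control wells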; conditions: P. falciparum 3D7 erythrocytic growth, LDH absorbance, 72 h; at 2 µM; stronger effect = higher value
[5] = target: Calcium-dependent protein kinase 1 (Plasmodium falciparum (isolate 3D7)) (UniProt P62344); test: PfCDPK1 kinase inhibitors, biochemical, TCAMS library (AID 1159585; cut-off not given, nearly all actives have IC50 up to about 0.98 µM;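 further: inhibitors leave more ATP so luminescence rises with inhibition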); conditions: recombinant PfCDPK1, Kinase-Glo ATP depletion luminescence
Chain of Calcium-dependent protein kinase 1 (Plasmodium falciparum (isolate 3D7)) (P62344 whole entry, looked up): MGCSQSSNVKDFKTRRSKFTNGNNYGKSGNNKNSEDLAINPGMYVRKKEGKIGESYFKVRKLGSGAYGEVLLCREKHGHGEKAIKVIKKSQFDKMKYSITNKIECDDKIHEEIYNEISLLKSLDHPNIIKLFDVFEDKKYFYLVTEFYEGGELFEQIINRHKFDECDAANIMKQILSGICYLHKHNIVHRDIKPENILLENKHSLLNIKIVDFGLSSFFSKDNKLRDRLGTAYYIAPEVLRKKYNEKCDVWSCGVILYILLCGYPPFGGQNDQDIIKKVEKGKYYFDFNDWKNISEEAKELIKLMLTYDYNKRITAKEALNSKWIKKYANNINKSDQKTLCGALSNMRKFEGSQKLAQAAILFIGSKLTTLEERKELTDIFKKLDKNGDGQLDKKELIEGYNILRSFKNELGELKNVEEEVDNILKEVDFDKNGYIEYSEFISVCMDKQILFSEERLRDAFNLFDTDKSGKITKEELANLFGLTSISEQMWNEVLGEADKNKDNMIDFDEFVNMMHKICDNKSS

[6] = target: Plasmodium falciparum protein kinase 6 (PK6, PF3D7_1337100) (UniProt Q8IDW1); test: PfPK6 kinase inhibitors, biochemical, TCAMS library (AID 1159586); conditions: recombinant PfPK6, Kinase-Glo ATP depletion luminescence
Chain of Plasmodium falciparum protein kinase 6 (PK6, PF3D7_1337100) (Q8IDW1 1-305): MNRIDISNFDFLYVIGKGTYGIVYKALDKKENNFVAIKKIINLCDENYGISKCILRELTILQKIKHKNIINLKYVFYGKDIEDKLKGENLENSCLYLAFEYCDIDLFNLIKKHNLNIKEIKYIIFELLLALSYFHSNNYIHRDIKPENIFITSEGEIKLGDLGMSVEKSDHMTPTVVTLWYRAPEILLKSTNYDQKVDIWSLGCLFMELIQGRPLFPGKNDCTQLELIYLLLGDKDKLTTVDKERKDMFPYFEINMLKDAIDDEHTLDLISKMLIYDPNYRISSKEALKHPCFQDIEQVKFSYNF

[7] = target: Protein kinase 7 (PK7), Plasmodium falciparum 3D7 (PF3D7_0213400) (UniProt Q7YTF7); test: inhibition of Plasmodium PK7 catalytic activity – biochemical, TCAMS antimalarial set, Kinase-Glo luminescence (AID 1159587); conditions: recombinant PfPK7, Kinase-Glo ATP depletion luminescence
Chain of Protein kinase 7 (PK7), Plasmodium falciparum 3D7 (PF3D7_0213400) (Q7YTF7 1-343): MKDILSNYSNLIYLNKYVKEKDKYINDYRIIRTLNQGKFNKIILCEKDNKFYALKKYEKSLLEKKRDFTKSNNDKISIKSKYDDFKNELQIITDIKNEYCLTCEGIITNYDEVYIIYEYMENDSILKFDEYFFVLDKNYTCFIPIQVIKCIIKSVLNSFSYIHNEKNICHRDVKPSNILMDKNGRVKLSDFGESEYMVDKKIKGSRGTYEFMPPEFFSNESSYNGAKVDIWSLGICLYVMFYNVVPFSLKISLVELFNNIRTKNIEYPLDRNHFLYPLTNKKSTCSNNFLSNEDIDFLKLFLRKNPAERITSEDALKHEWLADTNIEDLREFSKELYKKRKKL

[8] = target: Calcium-dependent protein kinase 4 (Plasmodium falciparum (isolate 3D7)) (UniProt Q8IBS5); test: PfCDPK4 kinase inhibitors, biochemical, TCAMS library (AID 1159588; cut-off not given, nearly all actives have IC50 up to about 0.91 µM); conditions: recombinant PfCDPK4, Kinase-Glo ATP depletion luminescence
Chain of Calcium-dependent protein kinase 4 (Plasmodium falciparum (isolate 3D7)) (Q8IBS5 whole entry, looked up): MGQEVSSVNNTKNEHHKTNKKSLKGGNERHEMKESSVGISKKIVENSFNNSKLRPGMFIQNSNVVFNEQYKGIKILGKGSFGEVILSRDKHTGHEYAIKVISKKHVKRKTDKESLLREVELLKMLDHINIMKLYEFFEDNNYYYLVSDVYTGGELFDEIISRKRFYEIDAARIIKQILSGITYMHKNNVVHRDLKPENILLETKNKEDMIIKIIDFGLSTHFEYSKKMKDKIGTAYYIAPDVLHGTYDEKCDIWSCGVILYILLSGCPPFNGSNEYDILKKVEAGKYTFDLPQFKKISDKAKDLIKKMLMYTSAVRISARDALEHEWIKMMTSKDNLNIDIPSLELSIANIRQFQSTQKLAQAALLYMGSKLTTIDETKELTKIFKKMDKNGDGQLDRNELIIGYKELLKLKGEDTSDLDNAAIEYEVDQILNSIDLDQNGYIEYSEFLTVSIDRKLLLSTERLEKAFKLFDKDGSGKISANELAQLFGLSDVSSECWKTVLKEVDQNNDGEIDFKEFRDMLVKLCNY

CC(C)CCN1CCC(Oc2ccc(NC(=O)c3ccco3)cc2Cl)CC1
inactive: inhibition [2] 1% | inhibition [3] 3% | outcome [5] | outcome [6] | outcome [7] | outcome [8]
active: growth inhibition [1] 93% | growth inhibition [4] 95%

CCCOc1c(CCNCCCCNCCc2ccc3ccccc3c2OCCC)ccc2ccccc12
active: growth inhibition [1] 78% | inhibition [2] 100% | growth inhibition [4] 100%
inactive: inhibition [3] 7% | outcome [5] | outcome [6] | outcome [7] | outcome [8]

Nc1nc(N)c2c3c(cnc2n1)CCCC3
active: inhibition [2] 61% | growth inhibition [4] 95%
inactive: growth inhibition [1] -4% | inhibition [3] -4% | outcome [5] | outcome [6] | outcome [7] | outcome [8]

O=C(NC1CCN(Cc2ccccc2)CC1)c1ccc(-c2nc3cc4ccccc4cc3[nH]2)s1
inactive: growth inhibition [1] 25% | inhibition [2] 13% | inhibition [3] -1% | outcome [5] | outcome [6] | outcome [7] | outcome [8]
active: growth inhibition [4] 99%

C#CCNCc1ccc(-c2cccc(-c3nc4c(C)cccc4[nH]3)c2)cc1
active: growth inhibition [4] 100%
inactive: growth inhibition [1] 32% | inhibition [2] -4% | inhibition [3] 2% | outcome [5] | outcome [6] | outcome [7] | outcome [8]

COc1ccc(CNc2nc(NCc3ccccc3)c3cc(OC)c(OC)cc3n2)cc1OC
inactive: inhibition [2] 24% | inhibition [3] -6% | outcome [5] | outcome [6] | outcome [7] | outcome [8]
active: growth inhibition [1] 99% | growth inhibition [4] 103%

COc1ccccc1C(C)NCC(=O)Nc1cccc(C(=O)Nc2cccc(C(F)(F)F)c2)c1 (stereo unspecified)
inactive: growth inhibition [1] 39% | inhibition [2] 34% | inhibition [3] 5% | outcome [5] | outcome [6] | outcome [7] | outcome [8]
active: growth inhibition [4] 91%

Fc1cccc(Cl)c1-c1nc(NCCC(c2ccccc2)c2ccccc2)no1
inactive: inhibition [2] 4% | inhibition [3] -3% | outcome [5] | outcome [6] | outcome [7] | outcome [8]
active: growth inhibition [1] 87% | growth inhibition [4] 99%

O=C(/C=C/c1ccc(Cl)c(Cl)c1)NCCCCCN1CCC(NC(=O)Nc2ccc(C(F)(F)F)cc2)CC1
inactive: growth inhibition [1] 34% | inhibition [3] 3% | outcome [5] | outcome [6] | outcome [7] | outcome [8]
active: inhibition [2] 58% | growth inhibition [4] 94%

FC(F)(F)c1ccc2nc(-c3ccc(-c4cccc(CNCc5ccccc5)c4)cc3)[nH]c2c1
inactive: growth inhibition [1] 43% | inhibition [2] -2% | inhibition [3] -5% | outcome [5] | outcome [6] | outcome [7] | outcome [8]
active: growth inhibition [4] 100%

Cc1cc(NN=Cc2ccc(F)cc2)c2cc(F)ccc2n1
inactive: inhibition [2] 6% | inhibition [3] -4% | outcome [5] | outcome [6] | outcome [7] | outcome [8]
active: growth inhibition [1] 61% | growth inhibition [4] 101%

NC1CCCN(Cc2cccc(-c3cccc(-c4nc5ccccc5[nH]4)c3)c2)C1 (stereo unspecified)
active: growth inhibition [1] 61% | growth inhibition [4] 101%
inactive: inhibition [2] 24% | inhibition [3] -5% | outcome [5] | outcome [6] | outcome [7] | outcome [8]

O=C(Cc1ccc(NC(=O)c2ccc(O)c(-c3cccc([N+](=O)[O-])c3)c2)cc1)NCCN1CCCCC1
active: growth inhibition [4] 89%
inactive: growth inhibition [1] 3% | inhibition [2] 4% | inhibition [3] 4% | outcome [5] | outcome [6] | outcome [7] | outcome [8]

COc1ccc(CN2CCC(CNCCc3ccccc3Cl)CC2)cc1
active: growth inhibition [4] 87%
inactive: growth inhibition [1] 17% | inhibition [2] 36% | inhibition [3] -9% | outcome [5] | outcome [6] | outcome [7] | outcome [8]

CC(C)c1ccc(CN2CCCCC(NC(=O)c3cc(-c4ccccc4F)cs3)C2)cc1 (stereo unspecified)
inactive: inhibition [2] 18% | inhibition [3] -2% | outcome [5] | outcome [6] | outcome [7] | outcome [8]
active: growth inhibition [1] 84% | growth inhibition [4] 99%

Cc1cccc2[nH]c(-c3cccc(-c4ccc(CNCCNC(=O)c5ccnn5C)cc4)c3)nc12
inactive: inhibition [2] 21% | inhibition [3] -2% | outcome [5] | outcome [6] | outcome [7] | outcome [8]
active: growth inhibition [1] 100% | growth inhibition [4] 102%

COc1ccc(C2CC(c3cccs3)=NN2C(=O)c2ccco2)cc1OC (stereo unspecified)
active: growth inhibition [1] 97% | growth inhibition [4] 101%
inactive: inhibition [2] -3% | inhibition [3] 4% | outcome [5] | outcome [6] | outcome [7] | outcome [8]

Cc1cccc2[nH]c(-c3ccc(-c4ccc(CN5CCN(c6ccncc6)CC5)cc4)s3)nc12
inactive: inhibition [3] 2% | outcome [5] | outcome [6] | outcome [7] | outcome [8]
active: growth inhibition [1] 98% | inhibition [2] 85% | growth inhibition [4] 102%

CCC[C@]1(C)CSc2ccccc2[C@@H](c2ccccc2)N1
inactive: growth inhibition [1] 2% | inhibition [3] -3% | outcome [5] | outcome [6] | outcome [7] | outcome [8]
active: inhibition [2] 60% | growth inhibition [4] 87%

Cc1cc(N[C@@H](Cc2ccccc2)C(=O)NC2CCCC2)nc(NCCOc2ccccc2)n1
active: growth inhibition [4] 98%
inactive: growth inhibition [1] 48% | inhibition [2] 40% | inhibition [3] 0% | outcome [5] | outcome [6] | outcome [7] | outcome [8]

c1ncc(CCNc2nc(Nc3ccc4c(c3)OCO4)nc(NC3CCCC3)n2)[nH]1
inactive: growth inhibition [1] -3% | inhibition [2] -1% | inhibition [3] -2% | outcome [5] | outcome [6] | outcome [7] | outcome [8]
active: growth inhibition [4] 80%

Clc1cccc(-c2nc(Nc3ccnc(-c4ccc(CN5CCOCC5)cc4)c3)c3ccccc3n2)c1
inactive: inhibition [2] 8% | inhibition [3] -4% | outcome [5] | outcome [6] | outcome [7] | outcome [8]
active: growth inhibition [1] 65% | growth inhibition [4] 100%

CN1C(C)(C)CC(NC(=O)c2ccc(-c3nc4ccc(Cl)cc4[nH]3)cc2)CC1(C)C
active: growth inhibition [4] 99%
inactive: growth inhibition [1] 36% | inhibition [2] 23% | inhibition [3] -3% | outcome [5] | outcome [6] | outcome [7] | outcome [8]

Cc1cccc(-c2nn(-c3ccccc3)c3[nH]c(=O)c(CN4CCSCC4)cc23)c1
inactive: inhibition [2] -3% | inhibition [3] 0% | outcome [5] | outcome [6] | outcome [7] | outcome [8]
active: growth inhibition [1] 98% | growth inhibition [4] 98%

Cc1c(CN2CCCCC2)cccc1OCCCNc1nc(NCCc2ccc(O)cc2)nc(N2CCNCC2)n1
inactive: growth inhibition [1] 23% | inhibition [2] 26% | inhibition [3] 3% | outcome [5] | outcome [6] | outcome [7] | outcome [8]
active: growth inhibition [4] 101%

CC1=C(C(=O)Nc2cc3cn[nH]c3cc2F)C(c2cccc(NS(C)(=O)=O)c2)CC(=O)N1 (stereo unspecified)
inactive: inhibition [2] -10% | inhibition [3] -4% | outcome [5] | outcome [6] | outcome [7] | outcome [8]
active: growth inhibition [1] 97% | growth inhibition [4] 96%

COc1ccc(CNCc2ccsc2)cc1-c1ccc(S(=O)(=O)NCCN2CCCC2)s1
active: growth inhibition [4] 101%
inactive: growth inhibition [1] 34% | inhibition [2] 39% | inhibition [3] -7% | outcome [5] | outcome [6] | outcome [7] | outcome [8]

CCCCCCCC1CC(CC(=O)Nc2ccnc3ccc(OC)cc23)CN1 (stereo unspecified)
active: growth inhibition [1] 58% | growth inhibition [4] 90%
inactive: inhibition [2] 22% | inhibition [3] -2% | outcome [5] | outcome [6] | outcome [7] | outcome [8]

O=C(Nc1ccc(N2CCN(c3ncccc3C(F)(F)F)CC2)nc1)c1cccs1
inactive: growth inhibition [1] 40% | inhibition [2] 7% | inhibition [3] -7% | outcome [5] | outcome [6] | outcome [7] | outcome [8]
active: growth inhibition [4] 83%

CCN(CC)S(=O)(=O)c1ccc(C=CC(=O)Nc2cc(Cl)ccc2N2CCOCC2)cc1
active: growth inhibition [1] 65% | growth inhibition [4] 90%
inactive: inhibition [2] 3% | inhibition [3] 4% | outcome [5] | outcome [6] | outcome [7] | outcome [8]

CSc1nc2nc(C)c(Cc3cccc(C(F)(F)F)c3)c(C)n2n1
active: growth inhibition [1] 95% | growth inhibition [4] 98%
inactive: inhibition [2] 4% | inhibition [3] 2% | outcome [5] | outcome [6] | outcome [7] | outcome [8]

O=C(CCc1cnc[nH]1)Nc1cccc(-c2cccc(-c3nc4ccc(C(F)(F)F)cc4[nH]3)c2)c1
inactive: inhibition [2] 17% | inhibition [3] 7% | outcome [5] | outcome [6] | outcome [7] | outcome [8]
active: growth inhibition [1] 99% | growth inhibition [4] 101%

O=C(c1ccc(F)c(F)c1)N1CCOC(CCN2CCC(c3ccccc3)CC2)(c2ccc(Cl)c(Cl)c2)C1 (stereo unspecified)
inactive: inhibition [3] 2% | outcome [5] | outcome [6] | outcome [7] | outcome [8]
active: growth inhibition [1] 75% | inhibition [2] 51% | growth inhibition [4] 89%

CC1(C)N=C(N)N=C(N)N1OCc1cc2ccccc2cc1CON1C(N)=NC(N)=NC1(C)C
inactive: inhibition [2] 0% | inhibition [3] -5% | outcome [5] | outcome [6] | outcome [7] | outcome [8]
active: growth inhibition [1] 51% | growth inhibition [4] 92%

O=C(/C=C/c1ccc(Cl)c(Cl)c1)NC1CCC(CN2CCC(c3nc4ncccc4[nH]3)CC2)CC1 (stereo unspecified)
active: growth inhibition [4] 101%
inactive: growth inhibition [1] 2% | inhibition [2] 7% | inhibition [3] -1% | outcome [5] | outcome [6] | outcome [7] | outcome [8]

CN(C)CCCn1c(C(=O)OC(c2ccccc2)c2ccccc2)cc2cc(OCc3ccccc3)ccc21
inactive: inhibition [2] 12% | inhibition [3] 0% | outcome [5] | outcome [6] | outcome [7] | outcome [8]
active: growth inhibition [1] 85% | growth inhibition [4] 82%

COc1cc2c(cc1OCCN1CCC(N3CCCCC3)CC1)N(C(=O)/C=C/c1ccccc1OC(F)(F)F)CC2
active: growth inhibition [1] 93% | inhibition [2] 64% | growth inhibition [4] 101%
inactive: inhibition [3] -7% | outcome [5] | outcome [6] | outcome [7] | outcome [8]
